KB-3-1 cytotox: kills parental KB-3-1 adenocarcinoma cells; KB-3-1 viability, CellTiter-Glo ATP luminescence, 72 h; Potency, µM (top dose mostly 46.1 µM), actives largely listed as cytotoxic; actives 1.4% (n = 400,000); AID 1347075; further: nearly all actives have a fitted effect of over 60% in size
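Screening of KB-3-1 cells (DMEM, 10% FBS, phenol-red free) ran from lowest to highest compound concentration; after 72 h at 37 °C viability was read luminescently and curves fitted.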
KB-V1 MDR tox: kills drug-selected multidrug resistant KB-V1 cells | actives 3.4% (n = 400,000) | Potency, µM (series often up to 46.1 µM), most hits filed as cytotoxic | AID 1347076 | KB-V1 MDR cells viability, CellTiter-Glo, 72 h; further: nearly all actives have a fitted effect of over 60% in size
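Cells of the MDR subline KB-V1 are plated, dosed with compound at multiple concentrations, and incubated 72 h at 37 degrees C; CellTiter-Glo is then added and luminescence read after 10 min.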
DT40 TDP1 no CPT: qHTS for Inhibitors of human tyrosyl-DNA phosphodiesterase 1 (TDP1): qHTS in cells in absence of CPT | Potency, µM (series often up to 46.2 µM), inactives show top-dose activity change, negative = growth inhibition, usual class: inhibitors | DT40 Tdp1-/- hTDP1 cells, no CPT, ATP luminescence, 48 h | actives 15% (n = 420,000); further: nearly all actives have a fitted effect of over 55% in size
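Readout: luminescence from CellTiter-Glo after 30 min in the dark at RT. Cells: DT40 Tdp1-/- with stable hTDP1, 400/well. Exposure: compounds alone, ≥48 hr, 37 °C.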
HT1080 IDH1KD tx: toxicity to HT-1080 IDH1 knockdown cells (counter line); HT-1080 IDH1 knockdown viability, ATP luminescence, 48 h; Potency, µM (doses to about 46.1 µM), without a hit: at the highest dose activity, negative = toxicity, most hits filed as cytotoxic; actives 2% (n = 360,000);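 further: 0% = DMSO wells and -100% = cell-free medium wells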
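Luminescent ATP read-out (CellTiter-Glo, 10 min at room temperature) after 48 h compound exposure at 37 °C gave viability of IDH1-knockdown HT-1080 cells. Activity was normalised to DMSO and cell-free wells, then fitted as concentration-response curves.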
TDP1 cell CPT: growth inhibition of DT40 Tdp1-/-;hTDP1 cells with camptothecin (screen for TDP1 inhibitors); actives 12% (n = 420,000); chicken DT40 Tdp1-/-;hTDP1 cells + 20 nM CPT, ATP luminescence, 48 h; Potency, µM (titrated, usually from 46.2 µM), for inactives: at the top dose activity change, negative = growth inhibition, hits mostly inhibitors; AID 686979; further: nearly all actives have a fitted effect of over 55% in size
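Chicken DT40 Tdp1-/- cells stably complemented with human TDP1 were seeded at 400 cells/well in medium containing 20 nM camptothecin, exposed to pin-transferred compounds, and grown at 37 °C for at least 48 hr. Viability was read as ATP luminescence.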
HT1080NT lethal: kills 2HG-producing HT-1080-NT fibrosarcoma cells. HT-1080-NT fibrosarcoma viability, CellTiter-Glo ATP luminescence, 48 h. Potency, µM (top dose mostly 46.1 µM), inactives show at the highest dose activity, negative = less viability, most hits filed as cytotoxic. actives 1.6% (n = 360,000);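 further: NT is the 2HG producing partner of a matched IDH1 knockdown line; 0% = DMSO-treated cells and -100% = media-only wells without cells; nearly all actives have a fitted effect of over 55% in size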
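HT-1080-NT; 750 cells/well; 5% FBS RPMI; 48 h compound, 37 degrees C; CellTiter-Glo luminescence; curve fitting and curve-class assignment.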
* = called active by the depositor; i = inactive; ? = inconclusive; . = no result shown; [ ] = dose if it differs, or a comment. A selection: hits, their analogues and other compounds. The true share with any hit is near 19%. The call rests on the fitted dose curve; in most records, active means well fitted curve in the direction sought with a large enough effect; inconclusive means small, poorly fitted or top-dose-only effect, or another doubt; inactive means no such curve, though single readings can be large; an effect the other way counts as inactive or inconclusive. Unless noted, on the % scale 0 is the no-effect control and ±100 the full control effect; potency means the concentration at half of the fitted maximal effect.

SMILES	KB-3-1 cytotox	KB-V1 MDR tox	DT40 TDP1 no CPT	HT1080 IDH1KD tx	TDP1 cell CPT	HT1080NT lethal
Cn1c(-c2cccs2)nc2ccccc21	i	i	?	0.2%	-1.8%	-0.1%
COc1ccc(C2C(=O)c3ccccc3C2=O)cc1OC	i	i	-9.1%	-0.4%	?	-19.0%
COc1cc(C2Nc3ccccc3C(=O)N2Cc2ccco2)cc(OC)c1OC (stereo not given)	i	i	?	.	?	.
Cc1cccn2c(=O)c3cc(C(=O)NC(C)c4ccccc4)c(=N)n(CCCn4ccnc4)c3nc12 (stereo not given)	?	i	?	?	?	?
Brc1cccc(-c2nc3c4ccccc4ccn3c2Cc2ccccc2)c1	i	i	?	-15.7%	20.6µM*	-19.9%
CC(C)Cn1c(=O)c2ccccc2n2c(CCC(=O)NCc3ccccc3Cl)nnc12	.	.	-3.1%	.	2.1%	.
COc1cc(=O)n2c(c1C(=O)NC(C)c1ccco1)CCN(C(=O)c1[nH]c(C)cc1C)CC2 (stereo not given)	.	.	0.1%	.	3.4%	.
COc1ccc(N2CCN(Cc3nc4c(c(=O)n(C)c(=O)n4C)n3CC(C)=O)CC2)cc1	i	?	23.1µM*	-5.6%	13µM*	3.3%
O=C(c1ccccc1)c1ccc2nc(N3CCN(c4ccccc4)CC3)c3nncn3c2c1	i	i	6.51µM*	.	4.61µM*	.
CC(=O)N(C)Cc1ccc(C(=O)CSc2nnc(C3CC3)n2C2CC2)cc1	i	i	-20.3%	-5.3%	0.3%	-2.5%
COc1ccc(OC)c(CNC(=O)Nc2cn(CC(C)C)c(=O)c3ccccc23)c1	i	i	?	.	?	.
COC(=O)c1scc(C#N)c1N/N=C(\C#N)S(=O)(=O)c1ccc(Cl)cc1	?	8.2µM*	4.61µM*	?	4.11µM*	?
COCC[N+]1(C)CCCCC1	i	i	-10.8%	9.6%	2.4%	14.9%
c1ccc(-c2nnc(-c3ccco3)o2)cc1	i	i	-2.7%	12.7%	-3.2%	7.5%
CC(=O)N1C=CN(C(C)=O)C(c2cn(C)c3ccccc23)C1c1cn(C)c2ccccc12 (stereo not given)	?	23.1µM*	?	-5.9%[9.24 µM]	?	-22.7%
Cc1ccc(-c2nnc(N3CCN(C(=O)c4ccco4)CC3)c3ccccc23)cc1	i	?	?	0.8%	20.6µM*	-1.7%
COc1ccc(OC)c(/C=N/Nc2cc(C)nc(N3CCOCC3)n2)c1	i	i	16.4µM*	11.4%	?	2.3%
COc1ccccc1N1CCN(C(=O)Cn2ncc3c(=O)oc4ccc(C)cc4c32)CC1	i	i	?	.	-27.4%	.
O=C(C[C@@H]1C/C=C\CC[C@@H](Cc2ccc(F)cc2)C(=O)OC[C@@H]2CCCN2C1=O)NCCO	i	?	?	0.0%	-3.6%	4.9%
O=C(Cn1ncn2c(cc3sccc32)c1=O)NCCc1ccccc1	?	i	-16.8%	.	11.7%	.
COc1ccc(C2OC(=O)CC2C(=O)N2CCN(c3cc(Cl)ccc3C)CC2)cc1OC (stereo not given)	i	i	?	4.1%	20.6µM*	0.2%
COc1cccc(-c2cnc(C(O)c3cc(Cl)cc(Cl)c3)[nH]2)c1 (stereo not given)	i	i	?	?	23.1µM*	?
CC(Oc1ccc(F)cc1)C(=O)Nc1cccc(S(=O)(=O)N(C)c2ccccc2)c1 (stereo not given)	i	?	16.4µM*	-4.7%	?	-18.2%
c1ccc(CCNc2nc(-c3ccncc3)nc3ccccc23)cc1	?	14.6µM*	18.4µM*	4.11µM*	20.6µM*	?
Cc1ccccc1NC(=O)c1cc(N)ccc1N1CCCCC1	i	14.6µM*	?	-17.7%	?	-6.1%
SMILES	KB-3-1 cytotox	KB-V1 MDR tox	DT40 TDP1 no CPT	HT1080 IDH1KD tx	TDP1 cell CPT	HT1080NT lethal
FC(F)(F)c1ccccc1Cc1c(-c2ccccc2)nc2ccc(Br)cn12	i	i	?	-3.4%	?	-10.3%
CCC(=O)N1c2ccc(S(=O)(=O)NCc3cccc(OC)c3)cc2CC1C (stereo not given)	i	i	?	.	?	.
Cc1nc2cc(NC(=O)c3ccc([N+](=O)[O-])s3)ccc2s1	i	?	5.17µM*	-3.3%	2.91µM*	-11.4%
Cc1cccc(NC(=O)CNC(=O)CN2C(=O)NC3(CCCc4ccccc43)C2=O)c1C (stereo not given)	i	i	9.5%	0.9%	-1.4%	0.0%
Cc1cc(C)cc(NC(=S)N=Nc2c(O)n(C)c3ccc(S(=O)(=O)N4CCOCC4)cc23)c1	i	i	4.61µM*	-16.2%	1.16µM*	-13.1%
O=C(Nc1cccc(C(=O)Nc2cccc(Br)c2)c1)c1ccccc1	?	i	?	-8.3%	23.1µM*	-4.7%
CCN(CC)S(=O)(=O)c1ccc(N2CCOCC2)c(NC(=O)c2c3c(nc4ccccc24)CCC3)c1	i	i	14.6µM*	2.2%	14.6µM*	7.1%
CCOc1ccccc1CNC(=O)Cn1nc(C)c2nn(-c3ccc(Cl)cc3)c(C)c2c1=O	.	.	18.4µM*	.	?	.
COc1ccc(C(=O)Sc2ccc(Cl)cc2)cc1OC	i	i	11.6µM*	?	8.2µM*	?
CCOC(=O)c1c(NC(=O)CC2SC(=NC)N(C)C2=O)sc(C)c1C (stereo not given)	i	10.3µM*	-19.3%	2.5%	1.4%	-2.5%
Cc1ccc(S(=O)(=O)N2CCCCC2CCNC(=O)C(=O)NCCc2ccco2)cc1 (stereo not given)	5.17µM*	6.51µM*	4.11µM*	18.4µM*	2.91µM*	10.3µM*
Cc1ccc(NC(=O)C2CCN(C(=O)c3ccco3)CC2)cc1	?	i	0.3%	27.6%	-2.6%	13.3%
COc1ccc(-c2csc(N(CCCN(C)C)C(=O)c3ccccc3F)n2)cc1	i	i	14.6µM*	-12.6%	9.2µM*	-16.9%
COc1ncccc1C(=O)NC1CCCc2c1cnn2-c1ccc(C)c(C)c1 (stereo not given)	i	i	16.4µM*	0.0%	16.4µM*	-3.5%
O=C(c1ccco1)N1N=C(C2CCCCC2)CC1(O)C(F)(F)F (stereo not given)	i	?	-10.3%	-12.3%	0.2%	-10.4%
COc1ccc(CN2CCC(CO)(Cc3ccccc3C(F)(F)F)CC2)c(F)c1	i	i	18.4µM*	-8.7%	16.4µM*	-6.1%
COc1cccc(NC(=O)CSc2nc3ccccc3c(=O)n2Cc2cccs2)c1	i	5.17µM*	?	-1.0%	20.6µM*	9.6%
COc1ccc(NC(=S)Nc2ccc3nc(C)c(C)nc3c2)cc1	i	i	-25.0%	0.7%	-15.6%	11.4%
Nc1c(N=O)c(=O)[nH]c(=O)n1-c1ccccc1	i	i	0.6%	7.4%	-6.8%	14.7%
Cc1ccc(C(=O)O)cc1NCc1ccncc1	i	i	7.1%	28.1%	7.3%	15.4%

Bioassay records from PubChem.
